The results in this text go back to publication PMC7862700, “An all-to-all approach to the identification of sequence-specific readers for epigenetic DNA modifications on cytosine”.

Assay in all cases: DAPPL (digital affinity profiling via proximity ligation, sequencing); 10 mM Tris-HCl pH 7.5, 50 mM NaCl, 1 mM DTT, 4% glycerol, room temperature, 30 min; GST-TFs on glutathione beads, 16-mer random dsDNA library, 0.1% formaldehyde crosslink after washing; high values mean tight binding
Common to all, as to conditions: protein: recombinant; tags: N-terminal GST; dsDNA, one strand shown

In one assay the target is T1, FLI1 (Homo sapiens, UniProt Q01543 1-452).
T1 sequence: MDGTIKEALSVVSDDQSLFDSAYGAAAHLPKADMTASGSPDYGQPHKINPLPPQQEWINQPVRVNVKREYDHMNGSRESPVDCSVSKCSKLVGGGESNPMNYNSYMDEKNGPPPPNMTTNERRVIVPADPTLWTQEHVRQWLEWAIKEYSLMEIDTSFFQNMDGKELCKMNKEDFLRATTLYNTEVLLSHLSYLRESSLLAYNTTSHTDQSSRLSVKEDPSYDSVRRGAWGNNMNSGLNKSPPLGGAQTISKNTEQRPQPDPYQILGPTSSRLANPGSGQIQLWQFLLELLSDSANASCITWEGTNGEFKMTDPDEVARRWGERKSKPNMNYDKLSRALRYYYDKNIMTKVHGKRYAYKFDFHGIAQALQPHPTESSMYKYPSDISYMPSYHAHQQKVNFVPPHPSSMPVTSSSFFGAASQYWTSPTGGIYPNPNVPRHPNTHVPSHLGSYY
The procedure, abridged:
(§1)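 Human transcription factors fused to GST were expressed in yeast, captured on glutathione beads, given DNA barcodes and pooled with a GST-only negative control. Pools were incubated with 200 nmole of a 16-mer random double-stranded DNA library in Tris/NaCl/DTT/glycerol buffer at room temperature for 30 min. They were then washed, crosslinked with 0.1% formaldehyde, proximity-ligated (BsaI/T4 ligase, 1 h, 37 °C), PCR-amplified and sequenced on an Illumina NextSeq500. Binding signal is each 6-mer's read frequency for a factor divided by its frequency for the GST control.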

The target of a further assay is T2, ELK1 (Homo sapiens, UniProt P19419 1-428).
T2 sequence: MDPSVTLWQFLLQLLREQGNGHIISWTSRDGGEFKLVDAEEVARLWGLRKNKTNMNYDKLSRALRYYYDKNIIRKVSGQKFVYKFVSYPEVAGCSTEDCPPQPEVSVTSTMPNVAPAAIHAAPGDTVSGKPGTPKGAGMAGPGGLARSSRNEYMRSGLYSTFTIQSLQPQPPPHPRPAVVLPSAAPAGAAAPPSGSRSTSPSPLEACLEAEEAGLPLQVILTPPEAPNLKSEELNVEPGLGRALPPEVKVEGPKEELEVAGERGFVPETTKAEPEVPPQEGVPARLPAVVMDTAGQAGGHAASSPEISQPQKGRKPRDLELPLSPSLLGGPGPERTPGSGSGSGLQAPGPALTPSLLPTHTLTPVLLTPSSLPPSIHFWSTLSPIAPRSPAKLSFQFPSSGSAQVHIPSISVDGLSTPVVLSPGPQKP
In a few lines: as §1

The next assay addresses T3, GABPA (Homo sapiens, UniProt Q06546 1-454).
T3 sequence: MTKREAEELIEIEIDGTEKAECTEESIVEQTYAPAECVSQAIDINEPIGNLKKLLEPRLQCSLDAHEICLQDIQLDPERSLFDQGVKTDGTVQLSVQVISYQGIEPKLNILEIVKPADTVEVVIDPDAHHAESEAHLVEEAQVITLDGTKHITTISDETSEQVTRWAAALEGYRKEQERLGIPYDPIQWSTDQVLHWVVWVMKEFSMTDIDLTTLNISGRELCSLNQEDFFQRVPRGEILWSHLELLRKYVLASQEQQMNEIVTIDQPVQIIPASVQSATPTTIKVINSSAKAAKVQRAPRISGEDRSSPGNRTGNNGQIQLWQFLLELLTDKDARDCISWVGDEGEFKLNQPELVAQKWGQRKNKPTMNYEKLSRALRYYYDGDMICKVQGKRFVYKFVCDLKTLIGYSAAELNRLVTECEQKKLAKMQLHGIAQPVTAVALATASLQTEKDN
The procedure, abridged:
as §1

The target of a further assay is T4, ERG (Homo sapiens, UniProt P11308 1-479).
T4 sequence: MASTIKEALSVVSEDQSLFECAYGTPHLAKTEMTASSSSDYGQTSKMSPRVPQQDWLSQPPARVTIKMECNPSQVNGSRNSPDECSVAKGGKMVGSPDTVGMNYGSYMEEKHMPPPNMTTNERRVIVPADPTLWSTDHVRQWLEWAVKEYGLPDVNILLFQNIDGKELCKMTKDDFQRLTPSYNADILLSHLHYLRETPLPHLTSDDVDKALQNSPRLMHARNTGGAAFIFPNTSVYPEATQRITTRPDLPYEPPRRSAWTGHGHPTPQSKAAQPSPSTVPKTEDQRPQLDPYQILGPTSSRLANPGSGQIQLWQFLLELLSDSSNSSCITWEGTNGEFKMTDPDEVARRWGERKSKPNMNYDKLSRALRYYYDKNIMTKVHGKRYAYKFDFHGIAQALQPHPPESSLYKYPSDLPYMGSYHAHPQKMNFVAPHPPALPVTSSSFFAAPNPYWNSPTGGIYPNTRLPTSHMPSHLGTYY
In a few lines: as §1

In the next assay the target is ELF1 (Homo sapiens, UniProt P32519 1-619). In a few lines: as §1
ELF1, sequence (P32519 whole entry): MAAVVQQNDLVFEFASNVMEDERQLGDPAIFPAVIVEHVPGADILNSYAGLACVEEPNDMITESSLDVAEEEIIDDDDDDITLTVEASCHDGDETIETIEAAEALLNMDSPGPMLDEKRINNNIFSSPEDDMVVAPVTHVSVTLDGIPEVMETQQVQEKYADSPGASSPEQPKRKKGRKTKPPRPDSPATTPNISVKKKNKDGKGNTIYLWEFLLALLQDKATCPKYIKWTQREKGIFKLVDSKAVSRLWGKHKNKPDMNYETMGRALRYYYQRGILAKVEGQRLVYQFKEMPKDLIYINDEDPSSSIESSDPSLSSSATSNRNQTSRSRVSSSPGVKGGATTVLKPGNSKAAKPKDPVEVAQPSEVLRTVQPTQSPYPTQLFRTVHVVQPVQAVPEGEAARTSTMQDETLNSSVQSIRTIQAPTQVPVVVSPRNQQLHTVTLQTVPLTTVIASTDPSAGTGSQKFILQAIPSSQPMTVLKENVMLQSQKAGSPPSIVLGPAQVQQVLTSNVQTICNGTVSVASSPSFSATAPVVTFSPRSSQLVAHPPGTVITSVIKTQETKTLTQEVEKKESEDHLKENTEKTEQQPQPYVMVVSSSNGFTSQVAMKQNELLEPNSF
The next assay addresses T5, EHF (Homo sapiens, UniProt Q9NZC4 1-300).
T5 sequence: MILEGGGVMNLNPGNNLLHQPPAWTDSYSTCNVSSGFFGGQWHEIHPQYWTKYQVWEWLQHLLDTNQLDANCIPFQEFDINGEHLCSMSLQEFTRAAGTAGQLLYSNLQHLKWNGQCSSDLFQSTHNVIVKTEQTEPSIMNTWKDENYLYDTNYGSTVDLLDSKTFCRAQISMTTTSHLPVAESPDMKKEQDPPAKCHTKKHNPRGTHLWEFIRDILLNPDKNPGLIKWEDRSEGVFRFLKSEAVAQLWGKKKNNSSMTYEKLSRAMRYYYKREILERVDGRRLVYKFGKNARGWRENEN
In a few lines: as §1

Assay [1] concerns the target SPI1 (Homo sapiens, UniProt P17947 1-270). The procedure, abridged: as §1
Another assay concerns the target SPIB (Homo sapiens, UniProt Q01892 1-262). The procedure, abridged: as §1
In the next assay the target is T6, ELK3 (Homo sapiens, UniProt P41970 1-407).
T6 sequence: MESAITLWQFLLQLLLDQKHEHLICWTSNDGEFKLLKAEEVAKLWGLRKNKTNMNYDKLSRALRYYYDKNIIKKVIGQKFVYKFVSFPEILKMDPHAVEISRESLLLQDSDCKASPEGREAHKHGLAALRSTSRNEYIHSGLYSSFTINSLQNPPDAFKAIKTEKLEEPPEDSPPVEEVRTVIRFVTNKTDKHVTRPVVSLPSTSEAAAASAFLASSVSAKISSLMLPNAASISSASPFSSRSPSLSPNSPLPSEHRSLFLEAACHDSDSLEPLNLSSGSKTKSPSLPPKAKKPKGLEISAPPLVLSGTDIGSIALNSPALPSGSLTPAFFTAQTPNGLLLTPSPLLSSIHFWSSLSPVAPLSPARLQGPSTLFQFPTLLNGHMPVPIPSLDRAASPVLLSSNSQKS
In a few lines: as §1

For assay [2], the target named is SPI1 (Homo sapiens, UniProt P17947 1-270). The procedure, abridged: as §1
This is another data set of the same source.

SPIB, sequence (Q01892 whole entry): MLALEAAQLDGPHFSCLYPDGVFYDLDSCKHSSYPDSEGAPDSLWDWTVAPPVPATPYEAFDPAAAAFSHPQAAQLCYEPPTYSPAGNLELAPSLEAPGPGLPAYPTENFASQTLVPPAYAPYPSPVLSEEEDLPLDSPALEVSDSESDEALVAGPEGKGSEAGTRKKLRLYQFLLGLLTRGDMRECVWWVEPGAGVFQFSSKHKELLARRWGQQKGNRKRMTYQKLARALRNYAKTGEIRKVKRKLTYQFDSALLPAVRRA

In the case of CCATAT, the binding signal in the assay with FLI1 was 1.23 fold enrichment (6-mer frequency, TF over GST control); with ELK1, 1.24 fold enrichment (6-mer frequency, TF over GST control); with GABPA it was 1.19 fold enrichment (6-mer frequency, TF over GST control); in the assay with ERG, 1.37 fold enrichment (6-mer frequency, TF over GST control); with ELF1 it was 1.22 fold enrichment (6-mer frequency, TF over GST control); with EHF, 1.22 fold enrichment (6-mer frequency, TF over GST control). Also, the binding signal is 1.16 fold enrichment (6-mer frequency, TF over GST control) with SPI1 [1]; 1.26 fold enrichment (6-mer frequency, TF over GST control) with SPIB; 1.26 fold enrichment (6-mer frequency, TF over GST control) in the assay with ELK3.
AATGAG: the binding signal was 1.09 fold enrichment (6-mer frequency, TF over GST control) in the assay with FLI1; 1.18 fold enrichment (6-mer frequency, TF over GST control) with ELK1; 1.22 fold enrichment (6-mer frequency, TF over GST control) with GABPA; 1.12 fold enrichment (6-mer frequency, TF over GST control) with ERG; 1.14 fold enrichment (6-mer frequency, TF over GST control) with ELF1; 1.18 fold enrichment (6-mer frequency, TF over GST control) with EHF. Besides, the binding signal is 1.51 fold enrichment (6-mer frequency, TF over GST control) with SPI1 [1]; 1.08 fold enrichment (6-mer frequency, TF over GST control) in the assay with SPIB; 1.23 fold enrichment (6-mer frequency, TF over GST control) with ELK3.
Take TACTTC: the binding signal with FLI1 was 3.38 fold enrichment (6-mer frequency, TF over GST control); with ELK1, 3.79 fold enrichment (6-mer frequency, TF over GST control); with GABPA, 3.25 fold enrichment (6-mer frequency, TF over GST control); with ERG, 3.88 fold enrichment (6-mer frequency, TF over GST control); with ELF1, 3.54 fold enrichment (6-mer frequency, TF over GST control); with EHF it was 3.7 fold enrichment (6-mer frequency, TF over GST control). For the same sequence, the binding signal in the assay with SPI1 [2] is 4.12 fold enrichment (6-mer frequency, TF over GST control); in the assay with SPIB it was 3.33 fold enrichment (6-mer frequency, TF over GST control); in the assay with ELK3, 4.29 fold enrichment (6-mer frequency, TF over GST control).
As for CTCGAG, the binding signal with FLI1 was 1.23 fold enrichment (6-mer frequency, TF over GST control); with ELK1, 1.34 fold enrichment (6-mer frequency, TF over GST control); with GABPA, 1.35 fold enrichment (6-mer frequency, TF over GST control); in the assay with ERG, 1.31 fold enrichment (6-mer frequency, TF over GST control); with ELF1, 1.28 fold enrichment (6-mer frequency, TF over GST control); with EHF, 1.21 fold enrichment (6-mer frequency, TF over GST control). The binding signal with SPI1 [1] was 1.35 fold enrichment (6-mer frequency, TF over GST control); in the assay with SPIB, 1.31 fold enrichment (6-mer frequency, TF over GST control); with ELK3 it was 1.18 fold enrichment (6-mer frequency, TF over GST control).
On to ACTTCC, for which the binding signal was 7.89 fold enrichment (6-mer frequency, TF over GST control) with FLI1; 8.92 fold enrichment (6-mer frequency, TF over GST control) in the assay with ELK1; 7.33 fold enrichment (6-mer frequency, TF over GST control) with GABPA; 10 fold enrichment (6-mer frequency, TF over GST control) with ERG; 7.99 fold enrichment (6-mer frequency, TF over GST control) with ELF1; 8.81 fold enrichment (6-mer frequency, TF over GST control) with EHF. Besides, the binding signal with SPI1 [2] is 12.7 fold enrichment (6-mer frequency, TF over GST control); in the assay with SPIB, 8.52 fold enrichment (6-mer frequency, TF over GST control); with ELK3 it was 9.72 fold enrichment (6-mer frequency, TF over GST control).
As for ATTTTT, the binding signal in the assay with FLI1 is 1.14 fold enrichment (6-mer frequency, TF over GST control); with ELK1, 1.14 fold enrichment (6-mer frequency, TF over GST control); with GABPA it was 1.13 fold enrichment (6-mer frequency, TF over GST control); with ERG, 1.1 fold enrichment (6-mer frequency, TF over GST control); with ELF1, 1.14 fold enrichment (6-mer frequency, TF over GST control); in the assay with EHF it was 1.22 fold enrichment (6-mer frequency, TF over GST control). Also, the binding signal with SPI1 [1] is 1.18 fold enrichment (6-mer frequency, TF over GST control); with SPIB, 1.19 fold enrichment (6-mer frequency, TF over GST control); in the assay with ELK3, 1.12 fold enrichment (6-mer frequency, TF over GST control).
Consider CTAAGT, for which the binding signal in the assay with FLI1 is 1.21 fold enrichment (6-mer frequency, TF over GST control); with ELK1, 1.17 fold enrichment (6-mer frequency, TF over GST control); with GABPA, 1.26 fold enrichment (6-mer frequency, TF over GST control); with ERG, 1.18 fold enrichment (6-mer frequency, TF over GST control); with ELF1, 1.2 fold enrichment (6-mer frequency, TF over GST control); with EHF, 1.26 fold enrichment (6-mer frequency, TF over GST control). Besides, the binding signal with SPI1 [1] is 1.19 fold enrichment (6-mer frequency, TF over GST control); with SPIB it was 1.24 fold enrichment (6-mer frequency, TF over GST control); with ELK3 it was 1.16 fold enrichment (6-mer frequency, TF over GST control).
Turning to TTTCAC, the binding signal in the assay with FLI1 was 1.39 fold enrichment (6-mer frequency, TF over GST control); in the assay with ELK1 it was 1.34 fold enrichment (6-mer frequency, TF over GST control); with GABPA, 1.37 fold enrichment (6-mer frequency, TF over GST control); with ERG, 1.33 fold enrichment (6-mer frequency, TF over GST control); with ELF1, 1.43 fold enrichment (6-mer frequency, TF over GST control); in the assay with EHF it was 1.3 fold enrichment (6-mer frequency, TF over GST control). Also, the binding signal is 1.34 fold enrichment (6-mer frequency, TF over GST control) in the assay with SPI1 [1]; 1.27 fold enrichment (6-mer frequency, TF over GST control) in the assay with SPIB; 1.39 fold enrichment (6-mer frequency, TF over GST control) with ELK3.
